The supplement of paper PMC11001985
A number with no mark means an inactive call.

Compound: C#CCNC(=O)CCSSCCC(=O)NCCc1ccc(C=O)c(C=O)c1
Test: lysine labeling ratio R10:1 (500 µM / 50 µM probe), SILAC-ABPP in living cells; higher = lower intrinsic lysine reactivity toward the probe, active = 2 or less
Details: HeLa; probe concentrations 500 vs 50 µM
In short: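 With forward and reverse label swaps, light and heavy SILAC HeLa cells, alive and in PBS at room temperature, were exposed to either 500 µM or 50 µM of an alkyne-tagged lysine probe bearing a disulfide link. After mixing, lysates were clicked to biotin-azide, cut with trypsin, pulled down on neutravidin, freed with DTT, alkylated and analysed on a TIMS-TOF Pro by LC-MS/MS. The per-lysine value R is the median over forward and reverse replicates of the filtered median high-probe/low-probe MS1 peptide ratio. It is capped at 20.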

Chain of UniProt O75915 (O75915 whole entry): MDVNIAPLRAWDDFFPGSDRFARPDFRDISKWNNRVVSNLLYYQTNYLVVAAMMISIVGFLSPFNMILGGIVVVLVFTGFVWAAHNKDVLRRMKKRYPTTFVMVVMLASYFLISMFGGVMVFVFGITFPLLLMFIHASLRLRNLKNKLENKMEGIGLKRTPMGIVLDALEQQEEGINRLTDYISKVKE
Chain of UniProt Q15149 (Q15149 whole entry): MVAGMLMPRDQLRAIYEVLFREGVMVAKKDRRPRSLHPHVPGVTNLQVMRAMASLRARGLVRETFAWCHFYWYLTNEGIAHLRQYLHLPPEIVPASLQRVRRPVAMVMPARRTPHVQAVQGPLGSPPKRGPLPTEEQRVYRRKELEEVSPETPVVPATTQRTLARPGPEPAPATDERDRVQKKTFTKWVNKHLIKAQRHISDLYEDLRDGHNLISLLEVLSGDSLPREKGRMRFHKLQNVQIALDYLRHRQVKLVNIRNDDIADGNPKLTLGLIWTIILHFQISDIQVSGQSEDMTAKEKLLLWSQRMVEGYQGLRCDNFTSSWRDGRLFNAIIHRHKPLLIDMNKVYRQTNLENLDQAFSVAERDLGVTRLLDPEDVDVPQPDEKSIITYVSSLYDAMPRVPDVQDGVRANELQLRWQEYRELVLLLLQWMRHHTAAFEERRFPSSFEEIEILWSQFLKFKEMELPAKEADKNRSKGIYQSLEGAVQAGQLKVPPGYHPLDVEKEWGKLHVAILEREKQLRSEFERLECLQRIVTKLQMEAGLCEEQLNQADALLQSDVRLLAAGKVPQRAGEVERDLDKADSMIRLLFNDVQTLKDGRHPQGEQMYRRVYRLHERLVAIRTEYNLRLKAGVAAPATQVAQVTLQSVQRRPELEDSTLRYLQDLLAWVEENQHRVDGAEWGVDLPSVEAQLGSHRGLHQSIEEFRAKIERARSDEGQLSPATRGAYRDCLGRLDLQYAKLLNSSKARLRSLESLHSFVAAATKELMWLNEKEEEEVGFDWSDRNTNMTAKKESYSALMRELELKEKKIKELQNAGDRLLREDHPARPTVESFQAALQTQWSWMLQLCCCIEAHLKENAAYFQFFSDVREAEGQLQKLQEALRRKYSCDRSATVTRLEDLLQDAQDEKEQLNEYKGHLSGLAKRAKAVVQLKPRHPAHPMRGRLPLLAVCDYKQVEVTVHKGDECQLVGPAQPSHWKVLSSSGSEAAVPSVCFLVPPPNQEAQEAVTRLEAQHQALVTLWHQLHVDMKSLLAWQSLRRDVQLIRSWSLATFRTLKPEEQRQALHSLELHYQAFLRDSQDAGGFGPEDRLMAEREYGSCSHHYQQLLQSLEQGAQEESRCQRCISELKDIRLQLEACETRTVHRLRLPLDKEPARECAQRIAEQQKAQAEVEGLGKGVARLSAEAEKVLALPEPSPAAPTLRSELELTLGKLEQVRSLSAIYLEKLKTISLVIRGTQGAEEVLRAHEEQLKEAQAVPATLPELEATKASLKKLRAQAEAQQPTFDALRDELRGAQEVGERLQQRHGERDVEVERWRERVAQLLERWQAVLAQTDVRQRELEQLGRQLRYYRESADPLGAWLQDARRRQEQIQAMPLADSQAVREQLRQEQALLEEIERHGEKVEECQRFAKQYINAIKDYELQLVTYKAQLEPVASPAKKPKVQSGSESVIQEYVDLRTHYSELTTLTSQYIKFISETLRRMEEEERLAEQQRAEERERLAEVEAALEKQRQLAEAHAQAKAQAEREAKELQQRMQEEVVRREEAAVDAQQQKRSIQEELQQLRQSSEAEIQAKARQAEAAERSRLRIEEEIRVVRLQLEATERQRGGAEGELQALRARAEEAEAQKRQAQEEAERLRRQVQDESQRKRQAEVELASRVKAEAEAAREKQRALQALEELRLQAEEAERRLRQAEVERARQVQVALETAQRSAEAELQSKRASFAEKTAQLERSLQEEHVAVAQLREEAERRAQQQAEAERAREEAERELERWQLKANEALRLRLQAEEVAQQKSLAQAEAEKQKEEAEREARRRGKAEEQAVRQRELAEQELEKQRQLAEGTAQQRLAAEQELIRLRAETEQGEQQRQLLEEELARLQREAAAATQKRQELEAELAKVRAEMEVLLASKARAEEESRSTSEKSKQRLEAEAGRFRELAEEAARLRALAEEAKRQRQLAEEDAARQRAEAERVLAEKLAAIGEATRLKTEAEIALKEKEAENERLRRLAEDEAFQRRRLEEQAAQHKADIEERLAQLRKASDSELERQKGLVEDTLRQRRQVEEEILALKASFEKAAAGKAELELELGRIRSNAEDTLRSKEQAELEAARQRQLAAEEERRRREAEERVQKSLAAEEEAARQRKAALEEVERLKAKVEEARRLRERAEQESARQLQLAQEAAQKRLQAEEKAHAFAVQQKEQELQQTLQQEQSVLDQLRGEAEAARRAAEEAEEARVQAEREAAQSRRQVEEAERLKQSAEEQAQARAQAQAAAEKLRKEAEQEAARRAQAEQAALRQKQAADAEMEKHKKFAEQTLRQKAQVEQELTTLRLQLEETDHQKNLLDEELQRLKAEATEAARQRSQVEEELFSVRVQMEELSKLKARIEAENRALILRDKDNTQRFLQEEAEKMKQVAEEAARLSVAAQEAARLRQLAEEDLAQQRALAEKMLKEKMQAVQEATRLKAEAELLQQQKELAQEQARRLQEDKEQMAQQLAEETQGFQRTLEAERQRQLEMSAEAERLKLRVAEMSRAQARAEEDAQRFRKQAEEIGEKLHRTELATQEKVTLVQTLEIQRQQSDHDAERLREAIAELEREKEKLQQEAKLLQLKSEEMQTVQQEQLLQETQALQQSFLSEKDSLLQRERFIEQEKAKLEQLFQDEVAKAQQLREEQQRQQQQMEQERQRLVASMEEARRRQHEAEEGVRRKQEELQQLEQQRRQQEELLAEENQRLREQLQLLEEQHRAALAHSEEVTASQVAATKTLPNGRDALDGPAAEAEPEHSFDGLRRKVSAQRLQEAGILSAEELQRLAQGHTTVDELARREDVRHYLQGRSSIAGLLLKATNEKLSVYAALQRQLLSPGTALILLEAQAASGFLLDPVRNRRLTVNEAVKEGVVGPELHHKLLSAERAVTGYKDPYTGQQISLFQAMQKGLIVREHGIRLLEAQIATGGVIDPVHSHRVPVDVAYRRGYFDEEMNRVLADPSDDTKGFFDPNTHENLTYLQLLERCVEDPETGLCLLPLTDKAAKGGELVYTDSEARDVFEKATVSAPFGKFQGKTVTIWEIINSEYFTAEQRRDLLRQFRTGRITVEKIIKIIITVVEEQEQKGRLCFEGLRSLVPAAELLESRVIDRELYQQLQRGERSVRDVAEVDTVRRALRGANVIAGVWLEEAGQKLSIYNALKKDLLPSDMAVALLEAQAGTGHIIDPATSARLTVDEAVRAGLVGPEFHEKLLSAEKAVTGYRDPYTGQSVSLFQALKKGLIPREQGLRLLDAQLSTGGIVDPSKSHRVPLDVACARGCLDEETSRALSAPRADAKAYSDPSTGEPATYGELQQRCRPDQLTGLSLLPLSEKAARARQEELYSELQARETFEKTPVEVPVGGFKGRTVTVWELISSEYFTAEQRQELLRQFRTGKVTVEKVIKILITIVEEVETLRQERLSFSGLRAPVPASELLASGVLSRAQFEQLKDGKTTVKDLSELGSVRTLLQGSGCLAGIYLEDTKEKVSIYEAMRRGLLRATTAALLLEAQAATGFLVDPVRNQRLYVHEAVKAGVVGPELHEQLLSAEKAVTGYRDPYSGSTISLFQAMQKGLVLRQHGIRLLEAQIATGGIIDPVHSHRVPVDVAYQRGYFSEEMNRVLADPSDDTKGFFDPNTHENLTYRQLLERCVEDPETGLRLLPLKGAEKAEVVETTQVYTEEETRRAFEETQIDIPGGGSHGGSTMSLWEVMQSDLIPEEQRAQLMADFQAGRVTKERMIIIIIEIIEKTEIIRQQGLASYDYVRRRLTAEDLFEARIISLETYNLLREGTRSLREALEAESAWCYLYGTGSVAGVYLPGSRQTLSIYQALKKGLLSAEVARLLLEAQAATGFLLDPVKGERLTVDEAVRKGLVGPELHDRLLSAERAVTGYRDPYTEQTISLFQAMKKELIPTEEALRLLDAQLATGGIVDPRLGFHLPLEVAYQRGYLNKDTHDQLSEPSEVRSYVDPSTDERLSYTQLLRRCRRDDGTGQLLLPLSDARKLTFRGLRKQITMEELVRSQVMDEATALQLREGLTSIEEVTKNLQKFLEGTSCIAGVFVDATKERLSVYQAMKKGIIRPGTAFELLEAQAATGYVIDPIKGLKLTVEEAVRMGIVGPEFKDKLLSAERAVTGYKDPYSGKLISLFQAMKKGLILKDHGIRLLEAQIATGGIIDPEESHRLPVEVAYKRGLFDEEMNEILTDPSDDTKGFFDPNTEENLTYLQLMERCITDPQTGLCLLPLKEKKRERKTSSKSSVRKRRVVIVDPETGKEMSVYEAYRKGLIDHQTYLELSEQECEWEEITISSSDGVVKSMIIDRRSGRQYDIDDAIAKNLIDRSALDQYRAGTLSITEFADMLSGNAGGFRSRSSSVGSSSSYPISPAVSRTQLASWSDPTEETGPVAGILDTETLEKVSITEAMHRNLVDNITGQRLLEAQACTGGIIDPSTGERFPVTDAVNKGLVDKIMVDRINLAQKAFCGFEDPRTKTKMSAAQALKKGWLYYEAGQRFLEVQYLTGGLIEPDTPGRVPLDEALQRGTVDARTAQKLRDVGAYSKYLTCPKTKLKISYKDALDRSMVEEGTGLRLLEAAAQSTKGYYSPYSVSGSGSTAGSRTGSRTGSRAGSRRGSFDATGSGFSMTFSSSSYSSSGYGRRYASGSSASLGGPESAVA
Chain of UniProt P09496 (P09496 whole entry): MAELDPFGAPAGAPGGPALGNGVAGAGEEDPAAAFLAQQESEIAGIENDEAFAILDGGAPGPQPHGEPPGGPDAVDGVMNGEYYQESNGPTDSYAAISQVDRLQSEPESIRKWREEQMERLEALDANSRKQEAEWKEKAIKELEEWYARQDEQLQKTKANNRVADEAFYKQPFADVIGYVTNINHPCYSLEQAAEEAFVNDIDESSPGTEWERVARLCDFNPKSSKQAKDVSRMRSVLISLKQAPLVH

Target	lysine labeling ratio R10:1
UniProt Q15149 (lysine site: K597)	3.48
ARL6IP5 (lysine site: K158) (UniProt O75915)	2.7
RPL3 (lysine site: K229) (UniProt P39023)	1.36 (active)
SLC25A13 (lysine site: K487) (UniProt Q9UJS0)	4.12
RPS27A (lysine site: K113) (UniProt P62979)	1.38 (active)
ITGA3 (lysine site: K100) (UniProt P26006)	2.42
GAPDH (lysine site: K5) (UniProt P04406)	1.43 (active)
CD97 (lysine site: K483) (UniProt P48960)	5.15
CLTA (lysine site: K141) (UniProt P09496)	2.25
TMEM132A (lysine site: K820) (UniProt Q24JP5)	2.33
CDH13 (lysine site: K74) (UniProt P55290)	5.06
NUMA1 (lysine site: K751) (UniProt Q14980)	2.82
ITGA6 (lysine site: K953) (UniProt P23229)	3.1
CS (lysine site: K43) (UniProt O75390)	4.66
COPA (lysine site: K607) (UniProt P53621)	1.94 (active)
PRDX2 (lysine site: K119) (UniProt P32119)	2 (active)
SPTBN1 (lysine site: K1913) (UniProt Q01082)	4.33
UniProt O60245 (lysine site: K810)	0.802 (active)
UniProt P62258 (lysine site: K12)	7.18
